Active and inactive are the calls of the source. Unless noted, no rule for the calls is given here.
Experiments:
[1] = test system: XIP peptide (Xip251-270) binding; test: XIP fragment 251-270 binding compounds – biochemical, small-molecule microarray, fluorescence 635/667 nm, 0.1 µg/mL protein, primary screen (AID 1182); conditions: fluorescent protein binding, 635 nm, higher = more signal, called active from +8 up or from −8 down
[2] = test system: XIP peptide (Xip251-270); test: compounds binding XIP fragment 251-270 – biochemical, small-molecule microarray, fluorescence 635/667 nm, 0.5 µg/mL protein, primary screen (AID 1183); conditions: fluorescence 635 nm, higher = more signal
[3] = blood-stage malaria parasite viability loss – strain 3D7, DAPI fluorescence, 100 nL, primary screen (AID 1184);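 also: parasites grown inside human red blood cells in medium with human serum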; conditions: P. falciparum 3D7 growth, 3 d, higher = more signal
[4] = target: Homeobox protein Hox-A13 (Mus musculus) (UniProt Q62424); test: disruptors of Hoxa13 oligonucleotide interaction – biochemical, fluorescence polarization, labeled oligonucleotide, primary screen (AID 1185); conditions: Hoxa13:DNA binding, 15 min, higher = more signal, called active from +8 up or from −8 down
Sequence of Homeobox protein Hox-A13 (Mus musculus) (Q62424 whole entry, looked up): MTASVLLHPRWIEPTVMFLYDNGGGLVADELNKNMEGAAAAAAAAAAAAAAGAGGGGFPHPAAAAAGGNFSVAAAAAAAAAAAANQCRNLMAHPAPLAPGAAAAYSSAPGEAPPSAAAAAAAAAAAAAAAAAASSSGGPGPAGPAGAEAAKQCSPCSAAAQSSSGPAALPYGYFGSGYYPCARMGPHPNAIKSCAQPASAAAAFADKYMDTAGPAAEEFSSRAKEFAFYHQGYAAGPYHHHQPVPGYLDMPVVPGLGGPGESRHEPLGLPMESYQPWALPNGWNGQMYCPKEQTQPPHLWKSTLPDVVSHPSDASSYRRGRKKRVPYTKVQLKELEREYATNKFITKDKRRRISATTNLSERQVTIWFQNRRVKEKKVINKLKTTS

[5] = blockers of DNA damage checkpoint Chk1 activation – imaging, HeLa, hydroxyurea, phospho-Chk1 antibody, percent positive cells, primary screen (AID 1186); conditions: hydroxyurea-induced phospho-Chk1 immunofluorescence imaging, higher = more signal
[6] = blockers of DNA damage checkpoint Chk1 activation – imaging, HeLa, hydroxyurea, phospho-Chk1 nuclear intensity, primary screen (AID 1187); conditions: hydroxyurea-induced phospho-Chk1 immunofluorescence imaging, higher = more signal

| Structure (SMILES) | composite z-score [1] | composite z-score [2] | z-score [3] | z-score [4] | z-score [5] | z-score [6] |
| --- | --- | --- | --- | --- | --- | --- |
| C[C@@]12COC[C@]13C=C(Br)[C@H](C2)[C@@]1(CO1)C3=O | 0.0387 (inactive) | -0.192 | 1.88 | -0.703 (inactive) | -0.0927 (inactive) | 0.12 (inactive) |
| CCOC(=O)C[C@H]1[C@H](OC(=O)c2ccc(-c3ccccc3)cc2)[C@@H](NC(=O)CC(C)C)c2cc(OCCCO)ccc2N1C(=O)c1ccccc1 | 0.22 (inactive) | -0.0545 | -0.419 | -3.33 (inactive) | -0.228 (inactive) | -0.0761 (inactive) |
| C#C[C@@H](CC)O[Si](C#CCCCC#N)(C(C)C)C(C)C | 1.09 (inactive) | 0.261 | -0.574 | -1.27 (inactive) | 0.33 (inactive) | 0.0685 (inactive) |
| O=C1O[C@H](c2ccccc2)[C@H](c2ccccc2)N2[C@H]1[C@@H](C(=O)N1CCCCCCC1)[C@]1(C(=O)Nc3ccc(C#CC4(O)CCCCCC4)cc31)[C@H]2c1ccccc1OCCO | 5.88 (inactive) | 0.943 | -1.88 | 4.4 (inactive) | -0.0468 (inactive) | 0.285 (inactive) |
| C[C@@H]1ON(c2ccc(I)cc2)[C@H](c2ccc(OC(=O)OC(C)(C)C)cc2)[C@H]1C(=O)N1C(=O)OC[C@H]1Cc1ccccc1 | 0.589 (inactive) | 0.515 | -2.13 | -0.866 (inactive) | -1.08 (inactive) | -0.859 (inactive) |
| CCCCNC(=O)c1ccc(C#C[Si](C(C)C)(C(C)C)C(C)C)c(OC(C)=O)c1 | -0.211 (inactive) | 0.413 | -2.74 | -2.16 (inactive) | 0.0917 (inactive) | 0.331 (inactive) |
| CN1C(=O)C2C=CC(C(O)c3cc(C(F)(F)F)cc(C(F)(F)F)c3)N(Nc3ccccc3)C2C1=O (stereo unspecified) | 1.9 (inactive) | 0.128 | 1.08 | -3.84 (inactive) | -0.0145 (inactive) | 0.0934 (inactive) |
| O=C1OCCC=C[C@H]2OC34C=CCN(c5ccc(Cl)cc5)C(=O)[C@H]3N(CCCCCCO)C(=O)[C@@H]4C12 (stereo partly specified) | 0.43 (inactive) | -0.619 | -0.278 | -5.62 (inactive) | -0.301 (inactive) | 0.116 (inactive) |
| Cc1ccccc1C(O)C1C=CC2C(=O)N(c3ccccc3)C(=O)C2N1Nc1ccc([N+](=O)[O-])cc1 (stereo unspecified) | 1.61 (inactive) | 0.618 | -0.42 | -3.91 (inactive) | -0.0666 (inactive) | -0.614 (inactive) |
| C=C(COC)C(=O)CC[C@H](OC(C)=O)c1ccc(OCCO)cc1 | -0.388 (inactive) | 0.58 | -2.39 | -4.76 (inactive) | -0.559 (inactive) | -0.357 (inactive) |
| COc1cc(CO)cc(I)c1O[C@H]1C=C(C(=O)NCCO)C[C@@H](NCC2CCCCC2)[C@@H]1O | 0.0593 (inactive) | 0.465 | -0.68 | -3.57 (inactive) | -1.23 (inactive) | -0.873 (inactive) |
| CC(C)c1ccc(NN2C(C(O)Cc3ccccc3)C=CC3C(=O)N(c4ccccc4)C(=O)C32)cc1 (stereo unspecified) | -0.0839 (inactive) | 0.655 | -0.0057 | -2.98 (inactive) | 0.656 (inactive) | 0.37 (inactive) |
| CO[C@H]1O[C@H](CO)[C@@H](OC(=O)Nc2cccc(F)c2)[C@H](OC(=O)Nc2ccccc2-c2ccccc2)[C@H]1OC(=O)Nc1ccccc1-c1ccccc1 | 0.184 (inactive) | 0.857 | -1.7 | -4.36 (inactive) | -0.788 (inactive) | -1.36 (inactive) |
| CS(=O)(=O)CCOC(=O)C1=CC(CCCO)=CC(C2CC2)N(Cc2cccc(OC(F)(F)F)c2)C=C1C(=O)OCCS(C)(=O)=O (stereo unspecified) | 0.892 (inactive) | -0.221 | -2.11 | -6.49 (inactive) | -0.002 (inactive) | -0.36 (inactive) |
| Cc1c(NC(=O)/C(C#N)=C/c2ccccc2Cl)c(=O)n(-c2ccccc2)n1C | -0.0708 (inactive) | 0.808 | 0.419 | -1.68 (inactive) | -0.0018 (inactive) | 0.281 (inactive) |
| CCCC=C(CCC)[C@@H](NS(=O)(=O)c1cccc2cccnc12)c1ccc(-c2ccccc2)cc1 | -0.356 (inactive) | 0.604 | -0.831 | -0.807 (inactive) | 0.483 (inactive) | 0.309 (inactive) |
| CCCCC(=O)N(CCN1CCOCC1)[C@@H]1CC(C(=O)NCCO)=C[C@H](Oc2c(I)cc(CO)cc2OC)[C@H]1O | 0.763 (inactive) | 0.918 | -0.0342 | -4.26 (inactive) | -0.686 (inactive) | -0.31 (inactive) |
| CO[C@H]1O[C@H](CO)[C@@H](OC(=O)Nc2ccc(C#N)cc2)[C@@H]2OC(=O)[C@H](Cc3cccc(Br)c3)C/C=C/C[C@@H](Cc3cccc(Br)c3)C(=O)O[C@@H]12 | 0.685 (inactive) | 0.254 | -1.47 | 1.1 (inactive) | -0.353 (inactive) | -0.388 (inactive) |
| COc1ccc(C(=O)Nc2cccc(CN3C(=O)[C@@]4(O[C@@H](CC(=O)N(CCO)Cc5ccccc5)[C@H]([Si](C)(C)c5ccc(OC)cc5)[C@H]4C)c4ccccc43)c2)cc1 | 1.31 (inactive) | 0.442 | -2.54 | -0.674 (inactive) | -1.43 (inactive) | -0.643 (inactive) |
| [N-]=[N+]=NC[C@H](Cc1ccccc1)NC(=O)c1ccccc1 | -0.359 (inactive) | 0.108 | -0.855 | -0.271 (inactive) | 0.0506 (inactive) | 0.216 (inactive) |
| COc1cc(C(O)C2C=CC3C(=O)N(Cc4ccccc4)C(=O)C3N2n2cnnc2)cc(OC)c1OC (stereo unspecified) | 0.494 (inactive) | 0.435 | 0.551 | -1.38 (inactive) | 0.102 (inactive) | 0.263 (inactive) |
| C=C(C(=O)CC[C@@H](OC(=O)c1ccccc1-c1ccccc1C(=O)O)c1ccccc1OCCO)C(C)C | 0.341 (inactive) | 0.698 | -2.04 | -5.82 (inactive) | 0.57 (inactive) | 0.916 (inactive) |
| CCCCCCCCCCC(O)C1C=CC2C(=O)N(C)C(=O)C2N1Nc1cc(OC)c(OC)c(OC)c1 (stereo unspecified) | 0.275 (inactive) | -0.924 | -0.326 | -3.83 (inactive) | 0.569 (inactive) | -0.418 (inactive) |
| CC(C)CCC[C@@H](C)[C@H]1CC[C@@]2(C)C3=C(CC[C@]12C)[C@@]1(C)CC[C@H](OC(=O)c2ccccc2)C(C)(C)C1CC3 (stereo partly specified) | 0.276 (inactive) | 0.0627 | -0.544 | -1 (inactive) | -0.531 (inactive) | -0.299 (inactive) |
| COc1cc(NN2C(C(O)c3ccc(I)cc3)C=CC3C(=O)N(c4ccccc4)C(=O)C32)cc(OC)c1OC (stereo unspecified) | 0.204 (inactive) | 0.816 | -0.908 | -4.54 (inactive) | 0.505 (inactive) | 0.241 (inactive) |
| O=C1C2C=CC(C(O)c3cccc(O)c3)N(Nc3ccccc3)C2C(=O)N1c1ccccc1 (stereo unspecified) | -0.234 (inactive) | 0.214 | -0.267 | -1.18 (inactive) | 0.293 (inactive) | 0.126 (inactive) |

Reference: PubChem BioAssay
